# In ChEMBL document CHEMBL1157539, “Thousands of chemical starting points for antimalarial lead identification” (Nature, 2010):
# Key:
# Assay type in all cases: functional
# Plasmodium falciparum [1] = test: GSK_TCMDC: Inhibition of Plasmodium falciparum 3D7 in whole red blood cells, using parasite LDH activity as an index of growth. Test compounds present at 2uM
# Plasmodium falciparum [2] = test: GSK_TCMDC: Inhibition of Plasmodium falciparum Dd2 in whole red blood cells, using parasite LDH activity as an index of growth. Test compounds present at 2uM
# HepG2 = test: GSK_TCMDC: Percent inhibition of human HepG2 cell line. Test compounds present at 10uM.
Compound,Inhibition (Plasmodium falciparum [1]),Inhibition (Plasmodium falciparum [2]),Inhibition (HepG2)
CCc1sc(N2CCC(C)CC2)nc1C(=O)Nc1ccc(F)cc1C(F)(F)F,94%,65%,1%
Cl.c1cc(-c2cc3ccc(C4=NCCN4)cc3[nH]2)ccc1C1=NCCN1,97%,99%,15%
COc1ccc2nccc([C@@H](O)CN3CCC(NCc4ccc5c(c4)NC(=O)C(C)S5)CC3)c2c1.O=C(O)C(=O)O (some centres not stated),99%,72%,7%
CN(C)CCOc1ccc(N2CCN(CCCCNC(=O)c3ccc(/C=C/c4cc(Cl)cc(Cl)c4)cc3)CC2)cc1,98%,84%,97%
Cl.NC(=O)Nc1ccc2cn[nH]c2c1,97%,0%,4%
Cl.Oc1cc(-c2nc(-c3ccccc3)[nH]c2-c2ccncc2)ccc1Cl,96%,91%,64%
FC(F)(F)c1ccc2[nH]c(-c3ccc(-c4ccc(CNCCc5ccncc5)cc4)cc3)nc2c1.O=C(O)C(F)(F)F,100%,100%,26%
COc1ccc2c(N/N=C/c3cccc([N+](=O)[O-])c3)ccnc2c1,100%,99%,0%
Cc1ccccc1C1CCN(C2CCC(NC(=O)c3ccc4c(c3)-c3nocc3C(C)O4)CC2)CC1 (configuration not stated),88%,37%,68%
COc1ccc(C(=O)N2CCc3cc4nccc(N5CCN6CCC[C@H]6C5)c4cc32)cc1,98%,50%,1%
Cc1ccc2c(=NN=Cc3ccc(Cl)cc3)cc(C)[nH]c2c1,100%,34%,0%
CN1CC=C(c2csc3ccc(NC(=O)Nc4ccc(-c5ccncc5)c5ccccc45)cc23)CC1,93%,99%,20%
O=C(Nc1ccc(N2CCCCC2)c(Cl)c1)c1ccc(Br)o1,94%,94%,0%
O=C(/C=C/c1ccc(Cl)c(Cl)c1)NCCCCCN1CCCN(C(=S)Nc2ccc(Cl)c(Cl)c2)CC1,96%,0%,16%
COC(=O)c1cccc(CNCc2cccc(-c3cccc(-c4nc5cc(C(F)(F)F)ccc5[nH]4)c3)c2)c1.O=C(O)C(F)(F)F,100%,69%,7%
CC(C)(C)c1ccc(CN2CCC(NC(=O)c3cc(-c4cccc(C(F)(F)F)c4)cs3)C2)cc1.O=C(O)C(F)(F)F (configuration not stated),98%,85%,24%
COc1ccc2[nH]c(C)cc(=NN=Cc3ccccc3Cl)c2c1,100%,100%,0%
Cc1cc2c(cc1C(F)(F)F)N(C(=O)Nc1cc(OCCN(C(C)C)C(C)C)cc(C(F)(F)F)c1)CC2.Cl,100%,86%,42%
CCCCCCCN1CC[C@@H](CCC(O)c2ccnc3ccc(OC)cc23)[C@@H](CC)C1 (some centres not stated),97%,93%,34%
Cc1ccnc2nc(C(=O)Nc3cc(C(F)(F)F)ccc3N3CCCCC3)nn12,96%,94%,7%
NC1CCCN(Cc2cccc(-c3cccc(-c4nc5ccccc5[nH]4)c3)c2)C1.O=C(O)C(F)(F)F (configuration not stated),100%,61%,24%
Cc1cnccc1/C=C/c1cccc(OCCN2CCc3ccc(S(C)(=O)=O)cc3CC2)c1,93%,80%,9%
CCN(CC)CCN(Cc1ccc(-c2ccc(C(F)(F)F)cc2)cc1)C(=O)Cn1c(CCc2ccc(F)c(C#N)c2)nc(=O)c2ccccc21.O=C(O)C(O)C(O)C(=O)O,98%,55%,18%
Cc1cc(=NN=CC=Cc2ccccc2)c2ccccc2[nH]1,100%,69%,19%
Cc1cc(N/N=C/c2cccc([N+](=O)[O-])c2)c2ccccc2n1,100%,98%,0%
CCCC(CNCc1cccc(I)c1)CNc1cc(=O)c2ccccc2[nH]1 (configuration not stated),100%,96%,0%
O=C(CSc1nc(-c2ccccc2Cl)ns1)Nc1cccc(Cl)c1,96%,89%,0%
O=C(Cc1cccc(Cl)c1)Nc1ccc(N2CCC(NCc3ccc4ncccc4c3)CC2)cc1,81%,8%,10%
COc1cc(C)nc2ccc(NC(=O)Nc3ccc([N+](=O)[O-])cc3C)cc12,90%,52%,10%
